The values below come from ChEMBL document CHEMBL3988442, “University of Dundee, Small-Polar-MMV Screening Library” (2021).

Holding throughout (design): scale not given: direction of the effect not stated beside the values
For assay [1], the target named is Protein translocase subunit SecA (Escherichia coli (strain K12)) (UniProt P10408). Put plainly: Assay to Identify E. coli SecA ATPase Inhibitors. The assay is classed as functional. The settings on record: 30 µM.
The target in assay [2] is T1, Ubiquitin-activating enzyme e1, putative (Leishmania donovani (strain BPK282A1)) (UniProt E9BSI1).
T1 sequence (whole entry): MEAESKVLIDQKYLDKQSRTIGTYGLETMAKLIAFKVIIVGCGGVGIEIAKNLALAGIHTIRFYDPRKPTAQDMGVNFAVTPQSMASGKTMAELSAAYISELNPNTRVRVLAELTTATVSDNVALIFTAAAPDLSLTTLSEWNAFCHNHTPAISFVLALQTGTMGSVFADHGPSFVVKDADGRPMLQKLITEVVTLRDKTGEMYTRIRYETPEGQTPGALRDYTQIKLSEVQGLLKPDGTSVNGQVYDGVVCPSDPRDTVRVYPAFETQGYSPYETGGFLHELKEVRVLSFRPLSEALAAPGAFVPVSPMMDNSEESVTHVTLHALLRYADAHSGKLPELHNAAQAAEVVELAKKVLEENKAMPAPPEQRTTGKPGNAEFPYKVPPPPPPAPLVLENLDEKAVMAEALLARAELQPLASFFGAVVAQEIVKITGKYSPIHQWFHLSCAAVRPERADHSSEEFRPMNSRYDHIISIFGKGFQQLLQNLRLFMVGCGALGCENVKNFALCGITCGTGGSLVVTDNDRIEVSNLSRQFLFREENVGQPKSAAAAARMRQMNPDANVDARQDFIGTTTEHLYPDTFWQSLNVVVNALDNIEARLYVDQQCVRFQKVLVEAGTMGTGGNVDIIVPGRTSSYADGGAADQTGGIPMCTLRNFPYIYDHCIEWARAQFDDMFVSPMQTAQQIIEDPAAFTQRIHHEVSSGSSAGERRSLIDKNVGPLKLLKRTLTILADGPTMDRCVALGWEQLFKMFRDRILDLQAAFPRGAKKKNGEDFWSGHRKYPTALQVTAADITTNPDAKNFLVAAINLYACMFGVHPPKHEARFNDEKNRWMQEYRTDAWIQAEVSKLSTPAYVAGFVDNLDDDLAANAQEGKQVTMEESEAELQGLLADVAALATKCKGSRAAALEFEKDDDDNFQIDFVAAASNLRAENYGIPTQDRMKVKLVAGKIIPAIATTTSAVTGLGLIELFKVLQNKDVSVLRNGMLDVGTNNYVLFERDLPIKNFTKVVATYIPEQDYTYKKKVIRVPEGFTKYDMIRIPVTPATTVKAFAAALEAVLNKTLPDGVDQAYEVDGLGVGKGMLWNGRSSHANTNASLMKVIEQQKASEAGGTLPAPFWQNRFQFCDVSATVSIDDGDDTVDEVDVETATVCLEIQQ
Put plainly: Leishmania donovani Ubiquitin Activating Enzyme (LdE1). The assay is classed as functional. The conditions noted are these: 30 µM.

For assay [3], the target named is Sialic acid-binding Ig-like lectin 9 (Homo sapiens) (UniProt Q9Y336). Kind of assay: Hs-Siglec9 ALPHAscreen SOP 20170721. The settings on record: 10 µM. (Bead proximity is the source of the signal in Alpha formats.)
Chain of Sialic acid-binding Ig-like lectin 9 (Homo sapiens) (Q9Y336 whole entry): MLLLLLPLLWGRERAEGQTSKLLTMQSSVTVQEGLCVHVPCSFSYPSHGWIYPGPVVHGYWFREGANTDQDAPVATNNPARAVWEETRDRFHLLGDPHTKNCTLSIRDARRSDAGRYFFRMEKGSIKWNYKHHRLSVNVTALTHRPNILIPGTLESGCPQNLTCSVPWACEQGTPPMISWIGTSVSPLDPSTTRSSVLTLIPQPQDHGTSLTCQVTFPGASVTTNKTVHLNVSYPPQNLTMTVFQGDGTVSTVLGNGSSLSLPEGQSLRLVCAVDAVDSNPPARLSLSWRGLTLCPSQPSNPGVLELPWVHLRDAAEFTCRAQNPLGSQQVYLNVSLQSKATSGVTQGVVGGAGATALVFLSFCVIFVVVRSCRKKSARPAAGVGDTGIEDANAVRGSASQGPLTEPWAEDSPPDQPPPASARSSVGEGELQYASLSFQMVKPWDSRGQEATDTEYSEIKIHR
A further assay has as its system Trypanosoma cruzi. Put plainly: Trypanosoma cruzi phosphomannomutase and mannose-1-phosphate guanylyltransferase assay. The assay is classed as functional. The settings on record: 10 µM.
The target of assay [4] is T2, Arginase-2, mitochondrial (Homo sapiens) (UniProt P78540).
T2 sequence (whole entry): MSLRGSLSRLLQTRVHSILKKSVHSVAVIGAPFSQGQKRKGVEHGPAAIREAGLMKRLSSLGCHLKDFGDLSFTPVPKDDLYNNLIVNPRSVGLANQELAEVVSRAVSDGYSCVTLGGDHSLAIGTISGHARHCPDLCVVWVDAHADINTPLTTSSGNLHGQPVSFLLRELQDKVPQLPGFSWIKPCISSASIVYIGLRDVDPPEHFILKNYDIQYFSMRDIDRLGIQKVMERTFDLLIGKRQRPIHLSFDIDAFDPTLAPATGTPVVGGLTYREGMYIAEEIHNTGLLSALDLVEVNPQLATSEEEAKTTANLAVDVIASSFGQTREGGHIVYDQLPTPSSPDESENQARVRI
Put plainly: in vitro enzyme assay to detect the production of urea directly proportional to the activity of Arginase II. Also: in the data most compounds retested in dose-response had high values. The assay is classed as functional. The conditions noted are these: 33.3 µM.

The target of assay [5] is T3, Proteasome subunit beta (Trypanosoma cruzi) (UniProt O96673).
T3 sequence (whole entry): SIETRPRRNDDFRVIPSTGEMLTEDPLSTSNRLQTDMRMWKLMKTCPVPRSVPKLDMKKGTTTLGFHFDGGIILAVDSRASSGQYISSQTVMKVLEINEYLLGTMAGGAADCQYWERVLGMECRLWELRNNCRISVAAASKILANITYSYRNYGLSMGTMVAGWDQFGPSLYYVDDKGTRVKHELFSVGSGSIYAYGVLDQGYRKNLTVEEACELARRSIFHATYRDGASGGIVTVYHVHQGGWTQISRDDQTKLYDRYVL
Put plainly: Trypanosoma cruzi proteasome chymotrypsin-like activity (TcProtChymo) assay. Also: in the data most compounds retested in dose-response had high values. The assay is classed as functional. The conditions noted are these: 9.37 µM.

The species named for another assay is Homo sapiens. Put plainly: To identify inhibition of the IFN signalling (Jak-Stat) pathway via expression of an eGFP reporter gene under the control of an IFN-stimulated response element (ISRE) containing MxA promoter. The assay is classed as functional. The conditions noted are these: 30 µM.
Assay [6] has as its target T4, Tyrosyl-tRNA synthetase, putative (Trypanosoma cruzi (strain CL Brener)) (UniProt Q4DSP6).
T4 sequence (whole entry): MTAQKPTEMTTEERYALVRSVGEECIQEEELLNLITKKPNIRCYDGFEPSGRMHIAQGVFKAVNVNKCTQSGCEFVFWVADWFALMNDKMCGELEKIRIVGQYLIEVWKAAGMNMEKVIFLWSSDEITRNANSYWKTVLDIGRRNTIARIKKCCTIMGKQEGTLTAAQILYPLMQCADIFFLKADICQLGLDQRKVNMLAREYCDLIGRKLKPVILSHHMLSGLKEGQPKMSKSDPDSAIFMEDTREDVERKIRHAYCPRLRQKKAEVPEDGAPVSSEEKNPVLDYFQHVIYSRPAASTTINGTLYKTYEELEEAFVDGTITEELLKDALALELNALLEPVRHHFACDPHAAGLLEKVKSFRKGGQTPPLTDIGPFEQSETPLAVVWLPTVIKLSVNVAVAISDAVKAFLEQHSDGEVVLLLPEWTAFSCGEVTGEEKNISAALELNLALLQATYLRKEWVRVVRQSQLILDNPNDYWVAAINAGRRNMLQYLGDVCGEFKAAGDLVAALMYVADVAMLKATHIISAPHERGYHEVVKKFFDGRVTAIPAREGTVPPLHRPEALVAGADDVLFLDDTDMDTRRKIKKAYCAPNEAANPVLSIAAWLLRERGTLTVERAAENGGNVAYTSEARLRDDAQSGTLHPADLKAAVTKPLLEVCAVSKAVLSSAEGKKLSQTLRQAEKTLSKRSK
Kind of assay: Trypanosoma cruzi tyrosyl tRNA synthetase (TcYRS) _High Tyrosine SOP. Also: in the data most compounds retested in dose-response had high values. The settings on record: 30 µM. The assay is classed as functional.

Assay [7] deals with T4, Tyrosyl-tRNA synthetase, putative (Trypanosoma cruzi (strain CL Brener)). Put plainly: Trypanosoma cruzi tyrosyl tRNA synthetase (TcYRS) SOP. The assay is classed as functional. The conditions noted are these: 30 µM.
The target in assay [8] is Chromo domain-containing protein 1 (Saccharomyces cerevisiae (strain ATCC 204508 / S288c) (Baker's yeast)) (UniProt P32657). Kind of assay: ScCHD-1 Enzyme Inhibition Assay. Also: in the data most compounds retested in dose-response had high values. The assay is classed as functional. The settings on record: 30 µM.
Chain of Chromo domain-containing protein 1 (Saccharomyces cerevisiae (strain ATCC 204508 / S288c) (Baker's yeast)) (P32657 whole entry, the tested form may be a part): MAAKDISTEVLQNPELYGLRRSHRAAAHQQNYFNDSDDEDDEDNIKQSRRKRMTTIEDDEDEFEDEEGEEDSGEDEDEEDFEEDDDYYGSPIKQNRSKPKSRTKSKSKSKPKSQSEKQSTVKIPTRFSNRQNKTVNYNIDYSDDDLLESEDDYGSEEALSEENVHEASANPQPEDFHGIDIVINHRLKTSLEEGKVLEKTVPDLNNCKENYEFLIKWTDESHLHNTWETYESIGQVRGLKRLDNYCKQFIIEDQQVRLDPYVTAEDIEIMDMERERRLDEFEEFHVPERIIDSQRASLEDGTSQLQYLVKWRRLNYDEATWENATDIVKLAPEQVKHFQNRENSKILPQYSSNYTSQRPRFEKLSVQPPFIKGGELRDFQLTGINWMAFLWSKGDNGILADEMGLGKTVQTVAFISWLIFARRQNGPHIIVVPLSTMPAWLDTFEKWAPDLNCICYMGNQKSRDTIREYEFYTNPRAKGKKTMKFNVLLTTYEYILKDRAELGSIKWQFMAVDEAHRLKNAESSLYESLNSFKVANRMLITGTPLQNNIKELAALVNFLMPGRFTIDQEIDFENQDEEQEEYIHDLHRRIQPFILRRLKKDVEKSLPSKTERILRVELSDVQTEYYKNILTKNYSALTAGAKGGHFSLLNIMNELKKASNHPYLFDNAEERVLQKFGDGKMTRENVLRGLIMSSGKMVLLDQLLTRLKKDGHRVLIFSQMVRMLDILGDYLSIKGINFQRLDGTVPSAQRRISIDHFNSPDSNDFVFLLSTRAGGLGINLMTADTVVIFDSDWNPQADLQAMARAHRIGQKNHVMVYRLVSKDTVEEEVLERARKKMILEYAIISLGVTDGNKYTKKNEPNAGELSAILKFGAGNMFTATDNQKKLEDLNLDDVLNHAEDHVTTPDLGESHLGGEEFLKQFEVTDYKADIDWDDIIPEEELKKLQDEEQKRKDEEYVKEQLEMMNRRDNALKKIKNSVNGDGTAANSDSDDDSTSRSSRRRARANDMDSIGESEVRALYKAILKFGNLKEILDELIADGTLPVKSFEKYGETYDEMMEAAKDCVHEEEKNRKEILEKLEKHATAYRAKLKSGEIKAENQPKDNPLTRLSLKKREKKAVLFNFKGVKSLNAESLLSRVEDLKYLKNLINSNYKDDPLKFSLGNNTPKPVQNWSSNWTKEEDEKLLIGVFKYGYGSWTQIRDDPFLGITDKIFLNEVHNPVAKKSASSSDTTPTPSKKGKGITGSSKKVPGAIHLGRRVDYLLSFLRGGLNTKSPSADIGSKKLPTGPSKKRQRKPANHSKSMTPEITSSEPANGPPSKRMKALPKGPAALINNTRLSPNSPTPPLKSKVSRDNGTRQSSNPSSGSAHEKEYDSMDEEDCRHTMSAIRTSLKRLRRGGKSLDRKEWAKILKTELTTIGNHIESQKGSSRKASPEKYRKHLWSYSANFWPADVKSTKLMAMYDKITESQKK

For some of these results: Measured potencies and affinities stand elsewhere.

Chain of Protein translocase subunit SecA (Escherichia coli (strain K12)) (P10408 whole entry): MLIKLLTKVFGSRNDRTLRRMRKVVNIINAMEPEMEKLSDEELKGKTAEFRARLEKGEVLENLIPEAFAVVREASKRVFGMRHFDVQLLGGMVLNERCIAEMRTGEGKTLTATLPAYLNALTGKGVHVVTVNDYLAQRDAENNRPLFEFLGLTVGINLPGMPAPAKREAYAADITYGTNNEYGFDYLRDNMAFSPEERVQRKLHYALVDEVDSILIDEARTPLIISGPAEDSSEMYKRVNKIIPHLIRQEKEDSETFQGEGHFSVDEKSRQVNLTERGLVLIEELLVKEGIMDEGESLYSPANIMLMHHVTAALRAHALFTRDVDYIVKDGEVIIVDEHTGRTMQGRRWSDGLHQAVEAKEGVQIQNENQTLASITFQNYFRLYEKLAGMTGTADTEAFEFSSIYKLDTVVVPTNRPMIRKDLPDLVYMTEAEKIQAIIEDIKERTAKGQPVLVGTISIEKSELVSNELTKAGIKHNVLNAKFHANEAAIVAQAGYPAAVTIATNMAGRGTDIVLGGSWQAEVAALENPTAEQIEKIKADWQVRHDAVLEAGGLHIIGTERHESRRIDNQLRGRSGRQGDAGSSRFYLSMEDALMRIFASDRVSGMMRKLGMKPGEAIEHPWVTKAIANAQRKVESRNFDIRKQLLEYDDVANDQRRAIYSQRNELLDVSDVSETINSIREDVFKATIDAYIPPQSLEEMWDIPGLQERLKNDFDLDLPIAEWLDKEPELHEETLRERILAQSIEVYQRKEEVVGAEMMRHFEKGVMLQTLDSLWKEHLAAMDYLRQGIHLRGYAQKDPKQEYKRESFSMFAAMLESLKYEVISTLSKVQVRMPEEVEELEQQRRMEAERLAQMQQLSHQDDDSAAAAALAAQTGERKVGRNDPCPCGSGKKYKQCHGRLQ

Take `CNC(=O)c1cccnc1Oc1ccccc1`: the Percent Effect was -2.06% in assay [1]; 19.5% in assay [2]; 16.3% in assay [3]; 5.07% in the assay with Trypanosoma cruzi; 0% in assay [4]; 13.5% in assay [5]. In addition, the Percent Effect in the assay filed under Homo sapiens is 10%; in [6] it was 4.83%; in [7], 12.5%; in assay [8], -9.58%.
For the compound `Cc1nc(C)n(CC2CCCN2Cc2cn(-c3ccccc3)nn2)n1` (stereo not given), the Percent Effect in assay [1] is -2.72%; in assay [2], -2.67%; in assay [3], 1.09%; in the assay on Trypanosoma cruzi, -1%; in assay [4], -1.77%; in assay [5], 2.97%. Besides, the Percent Effect in the assay filed under Homo sapiens is -1.44%; in [6], 3.68%; in [7] it was 0%; in assay [8], -6.83%.
As for `Cc1cc(CN(C)C(=O)c2ccc(F)cc2Br)no1`, the Percent Effect was -3.65% in assay [1]; 10.3% in assay [2]; -16.2% in assay [3]; -5.35% with Trypanosoma cruzi; -1.23% in [4]; 15.3% in assay [5]. Further, the Percent Effect in the assay listed under Homo sapiens is 28.1%; in assay [6], 3.35%; in [7], 10.8%; in [8], -3.45%.
As for `CCCNC(=O)NCc1cccnc1OC`, the Percent Effect was -1.2% in assay [1]; 13.3% in assay [2]; 0.677% in assay [3]; -0.803% in the assay with Trypanosoma cruzi; 2.66% in [4]; 14.2% in assay [5]. Also, the Percent Effect is 18.8% in the assay listed under Homo sapiens, 2.63% in [6], 10.3% in [7] and -6.38% in assay [8].
Turning to `Clc1ccc(OCCCN2CCN(c3cnccn3)CC2)cc1`, the Percent Effect in [1] was -2.88%; in [2], -7.79%; in assay [3], 9.41%; with Trypanosoma cruzi it was -0.933%; in [4] it was -2.66%; in [5] it was -2.63%. The Percent Effect in the assay listed under Homo sapiens was 3.86%; in assay [6], 11.8%; in [7] it was 23.5%; in assay [8], -3.92%.
In the case of `O=C(CSc1ccccn1)N1C[C@H]2CC[C@@H]1CN(Cc1cscn1)C2`, the Percent Effect in assay [1] is -11.4%; in [2] it was 0%; in [3] it was 4.87%; in the assay on Trypanosoma cruzi, -3.78%; in [4], -0.35%; in [5], 13.9%. The Percent Effect is 11.3% in the assay filed under Homo sapiens, -3.72% in [6], -4.88% in assay [7] and -3.86% in [8].
As for `O=C(Nc1nccs1)NC1CCN(Cc2ccccc2)C1` (stereo not given), the Percent Effect was 0.43% in assay [1]; 15.4% in assay [2]; -11.5% in assay [3]; 7.04% in the assay on Trypanosoma cruzi; 4.51% in [4]; 9.13% in [5]. The Percent Effect was -11.6% in the assay listed under Homo sapiens, 6.22% in assay [6], 22.9% in [7] and 1.47% in [8].
Take `CC(=O)N1CCOC2(CCN(C(=O)c3cnoc3C)CC2)C1`: the Percent Effect in assay [1] is -3.9%; in assay [2], -1.3%; in assay [3] it was 2.36%; in the assay on Trypanosoma cruzi, 0.682%; in assay [4], -0.405%; in [5] it was 0.441%. Besides, the Percent Effect is -5.16% in the assay filed under Homo sapiens, 2.63% in assay [6], 5.13% in assay [7] and 2.4% in [8].
Consider `CCN(CC1CCOC1)C(=O)Nc1ccc(OC)nc1` (stereo not given), for which the Percent Effect is -0.796% in [1]; 17.9% in assay [2]; -22.4% in assay [3]; 2.35% with Trypanosoma cruzi; 2.46% in [4]; 18.2% in assay [5]. Besides, the Percent Effect was 15.6% in the assay listed under Homo sapiens, 2.39% in [6], 22.9% in assay [7] and -7.72% in assay [8].
Turning to `O=C(Cc1cccnc1)N1CCC(OCc2ccccc2)CC1`, the Percent Effect in assay [1] is -7.08%; in assay [2], -8.11%; in [3], 3%; with Trypanosoma cruzi, -2.42%; in [4] it was -0.35%; in assay [5] it was 13.2%. Also, the Percent Effect was 24.2% in the assay listed under Homo sapiens, 6.92% in assay [6], 19.5% in assay [7] and 101% in assay [8].
